Test results as given in PubChem BioAssay (NCI).
The panel holds about 83,000 compounds, 20% with a hit somewhere; the sample as a whole holds those more often.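 Single-dose data. Exposure time 48 hours. Values below 10 considered active.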 The source made the active and inactive calls.

How the values were obtained:
Test in all cases: NCI-60 one-dose screen, 48 h (100 = growth as untreated, 0 = no growth, -100 = all killed)
Settings in all cases: 10 µM unless noted
T-47D breast = system: T-47D breast
BT-549 breast = system: BT-549 breast
MDA-MB-435 melanoma = system: MDA-MB-435 melanoma
SW-620 colon = system: SW-620 colon
MCF7 breast = system: MCF7 breast
HCT-116 colon = system: HCT-116 colon
HCC-2998 colon = system: HCC-2998 colon
KM12 colon = system: KM12 colon

Measured: growth

CCCCC[C@H]1CC=C2C(=O)C(Cl)=C[C@@H]2CC=CCCCC(=O)O[C@@H](CCCCC)CC=C2C(=O)C(Cl)=C[C@@H]2CC=CCCCC(=O)O[C@@H](CCCCC)CC=C2C(=O)C(Cl)=C[C@@H]2CC=CCCCC(=O)O1
inactive: T-47D breast 61% [8 µM] | BT-549 breast 67.6% [8 µM] | MDA-MB-435 melanoma 25.1% [8 µM] | SW-620 colon 16.5% [8 µM] | MCF7 breast 29.9% [8 µM] | HCT-116 colon 11.4% [8 µM] | HCC-2998 colon 99.1% [8 µM] | KM12 colon 91.2% [8 µM]

Cc1ccc(-c2ccc(Nc3ccccc3)nn2)cc1S(N)(=O)=O
active: MDA-MB-435 melanoma 8.3%
inactive: T-47D breast 84.2% | BT-549 breast 80.6% | SW-620 colon 51.7% | MCF7 breast 78.1% | HCT-116 colon 79% | HCC-2998 colon 59.8% | KM12 colon 39.3%

Cn1cc(-c2nc(-c3c[nH]c4ncccc34)cs2)c2cc(Br)ccc21
inactive: T-47D breast 84% | BT-549 breast 99.8% | MDA-MB-435 melanoma 79.8% | SW-620 colon 95.8% | MCF7 breast 35.3% | HCT-116 colon 64.4% | HCC-2998 colon 99.8% | KM12 colon 62.5%

COc1ccc(-c2cc(/C=C/C(=O)c3ccc(N)cc3)[nH]n2)cc1
inactive: T-47D breast 21% | MDA-MB-435 melanoma 14.7% | MCF7 breast 18.4% | HCC-2998 colon 35.4%
active: BT-549 breast 9.81% | SW-620 colon -38.1% | HCT-116 colon 8.45% | KM12 colon 3.29%

NC(N)=N/N=C/c1ccc(-c2ccc(-c3ccc(Cl)cn3)s2)cc1
active: SW-620 colon 2.46%
inactive: T-47D breast 91.2% | BT-549 breast 98.8% | MDA-MB-435 melanoma 98.5% | MCF7 breast 42.8% | HCT-116 colon 50.2% | HCC-2998 colon 98.4% | KM12 colon 14.8%

OCC1OC(n2cnc3c(Cl)ncnc32)CC1O (stereo not drawn)
inactive: T-47D breast 92.1% | BT-549 breast 114% | MDA-MB-435 melanoma 104% | SW-620 colon 98.7% | MCF7 breast 95.2% | HCT-116 colon 94.1% | HCC-2998 colon 108% | KM12 colon 107%

C[Si](C)(C)Cc1ccccc1
inactive: T-47D breast 113% | BT-549 breast 110% | MDA-MB-435 melanoma 113% | SW-620 colon 107% | MCF7 breast 105% | HCT-116 colon 107% | HCC-2998 colon 114% | KM12 colon 108%

Cc1ccc(N(CC(=O)Nc2ccc(S(=O)(=O)N3CCC(N4CCCC4)CC3)cc2)S(=O)(=O)c2ccc(Cl)cc2)cc1
active: T-47D breast -37.2% | MDA-MB-435 melanoma -87.6% | SW-620 colon -46.8% | HCT-116 colon -70.5% | HCC-2998 colon -48.9%
inactive: BT-549 breast 74.1% | MCF7 breast 14.2% | KM12 colon 24.5%

CCN1CCN(C(=O)[C@]23CC[C@@H](C)[C@H](C)[C@H]2C2=CC[C@@H]4[C@@]5(C)C/C(=C/c6cccc(OC)c6OC)C(=O)C(C)(C)[C@@H]5CC[C@@]4(C)[C@]2(C)CC3)CC1
inactive: T-47D breast 18.2% | BT-549 breast 55% | MDA-MB-435 melanoma 43.4% | SW-620 colon 33.3% | MCF7 breast 12.2% | HCT-116 colon 17.9% | HCC-2998 colon 44.6% | KM12 colon 32.7%

O=C(Nc1ccc(/C=C2\SC(=O)N(Cc3ccc(OC(F)(F)F)cc3)C2=O)cc1)c1ccc(Cl)c([N+](=O)[O-])c1
active: T-47D breast 4.78% | SW-620 colon 2.11% | MCF7 breast 1.61%
inactive: BT-549 breast 75.3% | MDA-MB-435 melanoma 99.6% | HCT-116 colon 67.5% | HCC-2998 colon 96.7% | KM12 colon 53.1%

Cc1cc(N2CCCCC2)nc(N(CCNc2ccnc3cc(Cl)ccc23)Cc2ccco2)n1
active: T-47D breast -29.3% | HCT-116 colon 2.13%
inactive: BT-549 breast 42.4% | MDA-MB-435 melanoma 32.8% | SW-620 colon 21.9% | MCF7 breast 10.7% | HCC-2998 colon 92.6% | KM12 colon 31.9%

O=C(/C=C/c1cccc(O)c1)c1ccccc1O
inactive: T-47D breast 91.2% | BT-549 breast 85.2% | MDA-MB-435 melanoma 76% | SW-620 colon 86.3% | MCF7 breast 63.5% | HCT-116 colon 78.1% | HCC-2998 colon 98% | KM12 colon 72.5%

Cc1cc(N=O)cc(C(C)(C)C)c1O
inactive: T-47D breast 85.4% | BT-549 breast 97.7% | MDA-MB-435 melanoma 99.4% | SW-620 colon 94.8% | MCF7 breast 93.6% | HCT-116 colon 88.1% | HCC-2998 colon 106% | KM12 colon 102%

O=S(=O)(NCCNc1cc(-c2cn(-c3ccccc3)nc2-c2cccc(O)c2)ccn1)c1ccc(C(F)(F)F)cc1
inactive: T-47D breast 18.3% | BT-549 breast 65.2% | MDA-MB-435 melanoma 42.4% | SW-620 colon 64.8% | MCF7 breast 25.9% | HCT-116 colon 28.4% | KM12 colon 46.5%
active: HCC-2998 colon 8.21%

COc1cccc2c1C(=O)c1c(O)c3c(c(O)c1C2=O)C[C@@](O)(C(=O)CO)C[C@@H]3OC1C[C@H](N)[C@H](O)[C@H](C)O1 (stereo partly drawn)
active: T-47D breast -0.159% | BT-549 breast -56.5% | MDA-MB-435 melanoma -82.6% | SW-620 colon 1.37% | MCF7 breast 4.42% | HCT-116 colon 3.07% | HCC-2998 colon -45.9% | KM12 colon -14.2%

COc1ccc2c3c(c4ccccc4cc13)C(=O)N(CCN(C)CCN)C2=O
inactive: BT-549 breast 26.1%
active: T-47D breast 6.79% | MDA-MB-435 melanoma -92.6% | SW-620 colon -66.5% | MCF7 breast -88.2% | HCT-116 colon -94.8% | HCC-2998 colon -80.2% | KM12 colon -68.6%

COc1ccc(OC)c(-c2c(C#N)c(-c3ccco3)nc3c2c(-c2ccccc2)nn3-c2ccccc2)c1
inactive: T-47D breast 84% | BT-549 breast 108% | MDA-MB-435 melanoma 106% | SW-620 colon 95.8% | MCF7 breast 94.7% | HCT-116 colon 87.8% | HCC-2998 colon 105% | KM12 colon 106%

C=C(C)[C@@H]1CC[C@]2(CN)CC[C@]3(C)[C@H](CC[C@@H]4[C@@](C)(CCCN)[C@H](C(=C)C)CC[C@]43C)[C@@H]12
inactive: T-47D breast 88.6% | BT-549 breast 92.1% | MDA-MB-435 melanoma 96.2% | SW-620 colon 88.9% | MCF7 breast 71.8% | HCT-116 colon 50.1% | HCC-2998 colon 77% | KM12 colon 88.1%

CCN1CCN(C(=O)[C@@]2(C)CC[C@]3(C)CC[C@]4(C)C(=CC(=O)[C@@H]5[C@@]6(C)CC[C@H](OC7C[C@@H](O)[C@@H](O)C(C)O7)C(C)(C)[C@@H]6CC[C@]54C)[C@@H]3C2)CC1 (stereo partly drawn)
active: HCT-116 colon 1.7%
inactive: T-47D breast 82.6% | BT-549 breast 87.1% | MDA-MB-435 melanoma 20.4% | SW-620 colon 36.7% | MCF7 breast 24.5% | HCC-2998 colon 37.7% | KM12 colon 30.8%

Cc1ccc(-c2nc([P+](c3ccccc3)(c3ccccc3)c3ccccc3)c(N3CCOCC3)o2)cc1
inactive: HCC-2998 colon 14.1%
active: T-47D breast -20.4% | BT-549 breast -13% | MDA-MB-435 melanoma -6.62% | SW-620 colon 9.9% | MCF7 breast 2.74% | HCT-116 colon 1.88% | KM12 colon -22.4%

O=C(NO)c1ccc(Cn2c(=O)n(-c3ccccc3)c(=O)c3ccccc32)cc1
inactive: T-47D breast 14.1% | BT-549 breast 32.4% | MCF7 breast 33.2% | HCC-2998 colon 54.1%
active: MDA-MB-435 melanoma -64.2% | SW-620 colon 0.142% | HCT-116 colon -53.1% | KM12 colon -7.84%

c1ccc(-c2nc(Nc3ccc(-c4nc5ccccc5[nH]4)cc3)nc(N3CCOCC3)n2)cc1
inactive: BT-549 breast 33.7%
active: T-47D breast -62.3% | MDA-MB-435 melanoma -81.1% | SW-620 colon -82.9% | MCF7 breast -76.2% | HCT-116 colon -81.5% | HCC-2998 colon -80.7% | KM12 colon -76.6%

N#C/C(=C\c1ccc(-c2ccc(Br)cc2)o1)c1nc(-c2ccco2)cs1
inactive: BT-549 breast 98% | MDA-MB-435 melanoma 98.2% | SW-620 colon 95.6% | MCF7 breast 15.4% | HCT-116 colon 95.6% | HCC-2998 colon 34.1% | KM12 colon 59.4%
active: T-47D breast -26.4%

CCCNc1nc(N(C)O)nc(N(C)O)n1
inactive: T-47D breast 28.2% | BT-549 breast 68.5% | MDA-MB-435 melanoma 51.2% | SW-620 colon 38.1% | MCF7 breast 15.6% | HCC-2998 colon 24.5% | KM12 colon 41.5%
active: HCT-116 colon 5.06%

COc1ccc2c(c1)c(-c1nc(-c3c[nH]c4ncccc34)cs1)cn2C
inactive: T-47D breast 41.4% | BT-549 breast 72.8% | MDA-MB-435 melanoma 69.6% | SW-620 colon 83.3% | MCF7 breast 14.9% | HCT-116 colon 56.7% | HCC-2998 colon 83.1% | KM12 colon 24%

COc1cccc(-c2nn(-c3ccccc3)cc2-c2ccnc(NCCNS(=O)(=O)c3ccc(Cl)cc3)c2)c1
inactive: BT-549 breast 41.9% | MDA-MB-435 melanoma 21.8% | SW-620 colon 48.1% | MCF7 breast 11% | HCT-116 colon 20.6% | HCC-2998 colon 19.5% | KM12 colon 28.5%
active: T-47D breast 3.58%

Cc1cc(C=O)c(C)c2c1[nH]c1ccccc12
inactive: T-47D breast 101% | BT-549 breast 89% | MDA-MB-435 melanoma 116% | SW-620 colon 101% | MCF7 breast 85.4% | HCT-116 colon 90.5% | HCC-2998 colon 106% | KM12 colon 108%

O=C1c2cc3c(cc2-c2c1c1ccc(F)cc1c(=O)n2CCCN1CCOCC1)OCO3
inactive: T-47D breast 28.4% | BT-549 breast 47.5% | MDA-MB-435 melanoma 65.6% | SW-620 colon 48.8% | MCF7 breast 13.5% | HCT-116 colon 45.2% | HCC-2998 colon 77.8% | KM12 colon 69.8%

C=C1C(=O)O[C@H]2[C@H]1CC/C(COC(=O)NCc1cc3ccccc3[nH]1)=C\CC[C@@]1(C)O[C@@H]21
inactive: HCC-2998 colon 98.3% | KM12 colon 81%
active: T-47D breast -43.1% | BT-549 breast -24.2% | MDA-MB-435 melanoma 2.87% | SW-620 colon -37.8% | MCF7 breast 0.667% | HCT-116 colon -81.9%

Brc1ccc2c(c1)c(-c1nc(-c3c[nH]c4ncccc34)cs1)cn2CCCN1CCCCC1
inactive: T-47D breast 45% | BT-549 breast 72.8% | HCC-2998 colon 34.8% | KM12 colon 14.5%
active: MDA-MB-435 melanoma -84% | SW-620 colon -63.5% | MCF7 breast -68.1% | HCT-116 colon -62.7%

C#Cc1cc2c(N)c(C(=O)c3cc(OC)c(OC)c(OC)c3)[nH]c2cc1OC
active: MDA-MB-435 melanoma -15.8%
inactive: T-47D breast 25.7% | BT-549 breast 57.4% | SW-620 colon 18.4% | MCF7 breast 19.7% | HCT-116 colon 29.9% | HCC-2998 colon 64.3% | KM12 colon 31.5%
